Among all 39,000 compounds or so, about 3,300 (8.5%) were called active. For the sample, actives were picked, then their nearest neighbours and some compounds at random.
test system: HepG2; assay: cytotoxicity call (relative viability < 0.9); conditions: 10 µM

SMILES | cytotoxicity call
Cc1noc(C)c1NC(=O)Nc1ccc2c(c1)CC(=O)N([C@@H](C)CO)C[C@H](C)[C@@H](CN(C)C(=O)NC(C)C)O2 | inactive
C[C@@H](Oc1ccccc1)c1ccn[nH]1 | inactive
CNCCC(Oc1ccccc1C)c1ccccc1.Cl (stereo not drawn) | inactive
COc1ccc([C@@H]([C@H](Cc2ccccc2)OC(C)=O)N2C[C@@H](CC(=O)N(C)C)[C@@H]3[C@H]([C@@H]2Cc2ccccc2)N(C)O[C@H]3c2ccccc2)cc1 | inactive
COc1ccc(NC(=O)N(C)C[C@H]2Oc3cc(C#CCN(C)C)ccc3S(=O)(=O)N([C@@H](C)CO)C[C@@H]2C)cc1 | inactive
C[C@@H]1CN([C@H](C)CO)C(=O)c2cccc(NC(=O)Nc3ccc4c(c3)OCO4)c2O[C@H]1CN(C)S(C)(=O)=O | inactive
CC(C)NC(=O)Nc1ccc2c(c1)CC(=O)N([C@@H](C)CO)C[C@H](C)[C@@H](CN(C)S(=O)(=O)c1ccccc1)O2 | inactive
Cc1ccc(S(=O)(=O)N[C@H]2CC[C@@H](CC(=O)NCc3ccc(Cl)c(Cl)c3)O[C@@H]2CO)cc1 | inactive
COc1ccccc1-c1ccc2c(c1)O[C@@H](CN(C)C(=O)c1ccncc1)[C@@H](C)CN([C@@H](C)CO)S2(=O)=O | inactive
CCS(=O)(=O)N1CC[C@]2(CC1)CN([C@H](CO)c1c2c2ccc(cc2n1C)OC)C(=O)c1cccc(c1)F | inactive
C[C@@H]1CN([C@@H](C)CO)C(=O)Cc2cc(NC(=O)Nc3ccc(C(F)(F)F)cc3)ccc2O[C@H]1CN(C)Cc1ccc(C(=O)O)cc1 | inactive
COc1ccc([Si](C)(C)[C@@H]2[C@@H](CC(=O)N3CCC[C@H]3CO)O[C@]3(C(=O)N(Cc4cccc(N5C(=O)c6cccc7cccc5c67)c4)c4ccccc43)[C@H]2C)cc1 | inactive
C[C@@H]1CCCCO[C@H](CN(C)Cc2ccc(Cl)c(Cl)c2)[C@@H](C)CN([C@H](C)CO)C(=O)c2cc(NC(=O)CCC(F)(F)F)ccc2O1 | inactive
Cc1cc2cc(C)nn2c(N)n1 | inactive
C[C@@H]1CN([C@@H](C)CO)C(=O)c2cc(-c3ccc(C#N)cc3)cnc2O[C@H]1CN(C)C(=O)Nc1ccc(C(F)(F)F)cc1 | inactive
C[C@@H]1CN([C@@H](C)CO)C(=O)c2cc(NS(=O)(=O)c3cn(C)cn3)ccc2O[C@@H](C)CCCCO[C@@H]1CN(C)C(=O)Nc1cccc2ccccc12 | active
C[C@H](CO)N1C[C@H](C)[C@H](CN(C)S(=O)(=O)c2ccccc2)Oc2ccc(NC(=O)c3ccncc3)cc2C1=O | inactive
C[C@H](CO)N1C[C@H](C)[C@H](CN(C)S(C)(=O)=O)Oc2ncc(C#Cc3ccc(C(F)(F)F)cc3)cc2C1=O | inactive
COc1ccc(CN2CCN(C(c3ccc(F)cc3)c3ccc(F)cc3)CC2)c(OC)c1OC.Cl | active
CCCN(CCC)C(=O)C(CCC(=O)O)NC(=O)c1ccccc1 (stereo not drawn) | inactive
C[C@@H]1CCCCO[C@H](CN(C)CC2CCCCC2)[C@H](C)CN([C@@H](C)CO)C(=O)c2cc(NC(=O)Nc3ccccc3)ccc2O1 | active
C[C@H]1O[C@@H](O[C@H]2[C@@H](O)C[C@H](O[C@H]3[C@@H](O)C[C@H](O[C@H]4CC[C@@]5(C)[C@H](CC[C@@H]6[C@@H]5CC[C@]5(C)[C@@H](C7=CC(=O)OC7)CC[C@]65O)C4)O[C@@H]3C)O[C@@H]2C)C[C@H](O)[C@@H]1O | active
Cc1noc(C)c1NC(=O)N(C)C[C@@H]1OCCCC[C@H](C)Oc2ccc(NS(=O)(=O)c3ccccc3)cc2C(=O)N([C@H](C)CO)C[C@@H]1C | inactive

SMILES | cytotoxicity call
C[C@@H]1CCCCO[C@H](CN(C)C(=O)Nc2cccc3ccccc23)[C@@H](C)CN([C@H](C)CO)C(=O)c2cc(NC(=O)NC3CCCCC3)ccc2O1 | inactive
CC(C)NC(=O)Nc1ccc2c(c1)CC(=O)N([C@H](C)CO)C[C@H](C)[C@@H](CN(C)Cc1ccc(-c3ccccc3)cc1)O2 | inactive
O=C(CCCCCNC(=O)OC[C@]12N=C3SCc4ccccc4CN3[C@H](c3ccccc3O1)[C@H]2COC(=O)c1ccccc1)NO | inactive
C[C@@H]1CN([C@@H](C)CO)C(=O)c2cc(NC(=O)c3ccncc3)ccc2O[C@@H]1CN(C)Cc1ccc(Oc2ccccc2)cc1 | inactive
Cc1ccc(S(=O)(=O)Nc2ccc3c(c2)C(=O)N([C@H](C)CO)C[C@@H](C)[C@@H](CN(C)C(=O)Nc2ccc4c(c2)OCO4)OCCCC[C@H](C)O3)cc1 | inactive
C[C@@H]1CCCCO[C@H](CN(C)C(=O)Nc2ccc(F)cc2)[C@H](C)CN([C@@H](C)CO)C(=O)c2cc(NC(=O)c3ccncc3)ccc2O1 | inactive
COCC(=O)Nc1ccc2c(c1)C(=O)N(C)[C@@H]1CC[C@@H](CC(=O)NCc3ccc(OC)cc3)O[C@H]1CO2 | inactive
COc1cccc(NC(=O)N(C)C[C@H]2Oc3cc(C#Cc4ccncc4)ccc3S(=O)(=O)N([C@H](C)CO)C[C@H]2C)c1 | active
CN(C)CCCCNC(=O)[C@@H]1C[C@@H]2C(=O)N[C@@H](CCCCN)C(=O)N2[C@@H]1c1ccc(O)cc1 | inactive
C[C@H](CO)N1C[C@H](C)[C@H](CN(C)C(=O)Nc2cccc(C(F)(F)F)c2)OCc2ccccc2-c2ccccc2C1=O | inactive
COc1cccc(C#Cc2ccc3c(c2)O[C@H](CN(C)C(=O)c2ccccn2)[C@H](C)CN([C@H](C)CO)S3(=O)=O)c1 | active
COc1ccc(S(=O)(=O)Nc2ccc3c(c2)C(=O)N([C@@H](C)CO)C[C@@H](C)[C@@H](CN(C)S(=O)(=O)c2cn(C)cn2)OCCCC[C@@H](C)O3)cc1 | inactive
CC(C)NC(=O)N1C[C@H]2[C@H](C(=O)N(C)Cc3ccccn3)CCS(=O)(=O)[C@H]2C1 | inactive
C[C@H]1CN([C@@H](C)CO)C(=O)Cc2cc(NC(=O)Nc3ccc4c(c3)OCO4)ccc2O[C@H]1CN(C)Cc1ccc(C(F)(F)F)cc1 | active
C[C@@H]1CN([C@@H](C)CO)S(=O)(=O)c2ccc(Br)cc2O[C@@H]1CN(C)CC1CCOCC1 | inactive
C[C@@H]1CN([C@@H](C)CO)C(=O)c2cc(NS(=O)(=O)c3ccc(F)cc3)ccc2O[C@@H]1CN(C)Cc1ccc(Oc2ccccc2)cc1 | active
O=C(C[C@@H]1CC[C@H]2[C@@H](COC[C@@H](O)CN2C(=O)c2cnccn2)O1)NCc1ccc(Oc2ccccc2)cc1 | inactive
COc1ccc(CN(C)C[C@H]2OCCCC[C@H](C)Oc3ccc(NS(=O)(=O)c4ccc(F)cc4)cc3C(=O)N([C@@H](C)CO)C[C@@H]2C)cc1 | inactive
O=C(CO)c1ccccc1 | inactive
C[C@@H]1CCCCO[C@H](CN(C)S(=O)(=O)c2ccc(F)cc2)[C@@H](C)CN([C@@H](C)CO)C(=O)c2cc(NS(=O)(=O)c3ccc(Cl)cc3)ccc2O1 | inactive
CO[C@H]1CN(C)C(=O)c2cc(NC(=O)NC3CCCCC3)ccc2OC[C@@H](C)N(CCc2ccccc2)C[C@@H]1C | inactive
C[C@@H]1CN([C@H](C)CO)C(=O)c2cc(NC(=O)C3CCCCC3)ccc2O[C@@H](C)CCCCO[C@@H]1CN(C)C(=O)c1ccncc1 | inactive
CNC(=O)c1cnc2n1CCN(Cc1nccn1C)C2 | inactive

SMILES | cytotoxicity call
NS(=O)(=O)OC[C@H]1C[C@@H](Nc2ccnc3cc(-c4cccc(SC(F)(F)F)c4)nn23)[C@H](O)[C@@H]1O | active
C[C@@H]1CCCCO[C@H](CN(C)C(=O)Cc2ccccc2)[C@@H](C)CN([C@H](C)CO)C(=O)c2cc(NC(=O)Nc3ccc4c(c3)OCO4)ccc2O1 | inactive
COc1ccc2c(C)cc(=O)oc2c1 | inactive
O=C(C[C@H]1CC[C@H]2[C@@H](COC[C@@H](O)CN2S(=O)(=O)c2ccccc2)O1)NCCN1CCCCC1 | inactive
CN1CCN(C(=O)C[C@@H]2CC[C@@H]3[C@H](COC[C@H](O)CN3C(=O)Nc3cc(Cl)cc(Cl)c3)O2)CC1 | inactive
C[C@H]1CN([C@@H](C)CO)S(=O)(=O)c2ccc(C#CCN(C)C)cc2O[C@H]1CN(C)S(C)(=O)=O | inactive
C[C@H](CO)N1C[C@H](C)[C@H](CN(C)S(=O)(=O)c2cccs2)Oc2ccc(NS(=O)(=O)c3ccc(F)cc3)cc2CC1=O | inactive
Cc1ccc(S(=O)(=O)N(C)C[C@H]2Oc3ccc(NS(C)(=O)=O)cc3C(=O)N([C@H](C)CO)C[C@@H]2C)cc1 | inactive
Cc1cc(C(C)(C)CC(C)(C)C)ccc1OCCOCC[N+](C)(C)Cc1ccccc1.[Cl-] | active
CC(C)NC(=O)Nc1ccc2c(c1)C(=O)N([C@H](C)CO)C[C@H](C)[C@@H](CN(C)Cc1ccc(C(=O)O)cc1)O2 | inactive
COc1cccc(S(=O)(=O)N(C)C[C@@H]2Oc3cc(C#CCC(C)C)ccc3S(=O)(=O)N([C@@H](C)CO)C[C@@H]2C)c1 | inactive
Cn1c(=O)c2c(ncn2CC(=O)Nc2nc3ccccc3[nH]2)n(C)c1=O | inactive
CCCNC(=O)N1C[C@]2(CN(C2)S(=O)(=O)c2cccc(c2)OC)c2c(n(c3cc(ccc23)OC)C)[C@@H]1CO | inactive
C[C@@H]1CN([C@H](C)CO)C(=O)c2cc(NC(=O)Cn3cnnn3)ccc2O[C@H]1CN(C)S(=O)(=O)c1ccc(F)cc1 | inactive
C[C@H]1CN([C@@H](C)CO)S(=O)(=O)c2ccc(-c3ccc(C(=O)N(C)C)cc3)cc2O[C@@H]1CN(C)C(=O)C1CCC1 | inactive
C[C@@H]1CCCCO[C@@H](CN(C)Cc2ccc3c(c2)OCO3)[C@H](C)CN([C@H](C)CO)C(=O)c2cc(NS(=O)(=O)c3ccc(Cl)cc3)ccc2O1 | active
C[C@H](CO)N1C[C@H](C)[C@@H](CN(C)C(=O)NC2CCCCC2)Oc2ccc(NC(=O)Nc3ccc(C(F)(F)F)cc3)cc2CC1=O | inactive
C[C@H]1CN([C@@H](C)CO)C(=O)c2cccc(NC(=O)Nc3ccc(C(F)(F)F)cc3)c2O[C@@H]1CN(C)CC1CCCCC1 | active
CC[C@@H](C)[C@H]1O[C@@]2(CC[C@@H]1C)C[C@H]1C[C@@H](CC=C(C)[C@@H](O[C@H]3C[C@@H](OC)[C@@H](O[C@H]4C[C@@H](OC)[C@@H](O)[C@@H](C)O4)[C@@H](C)O3)[C@@H](C)C=CC=C3CO[C@H]4[C@@H](O)C(C)=C[C@@H](C(=O)O1)[C@]34O)O2.CO[C@H]1C[C@@H](O[C@@H]2[C@@H](OC)C[C@@H](O[C@@H]3C(C)=CC[C@@H]4C[C@@H](C[C@@]5(CC[C@@H](C)[C@H](C(C)C)O5)O4)OC(=O)[C@@H]4C=C(C)[C@H](O)[C@@H]5OCC(=CC=C[C@@H]3C)[C@@]45O)O[C@@H]2C)O[C@@H](C)[C@@H]1O | active
COc1cc(OC)c([C@@H]2c3c(n(C)c(=O)n(C)c3=O)N=C3COC(=O)C32)cc1OC (stereo partly drawn) | inactive
Cc1noc(C)c1NC(=O)Nc1cccc2c1O[C@@H](CN(C)Cc1ccc(-c3ccccc3)cc1)[C@@H](C)CN([C@@H](C)CO)C2=O | inactive
C[C@@H]1CN([C@@H](C)CO)C(=O)Cc2cc(NC(=O)Nc3ccc4c(c3)OCO4)ccc2O[C@@H]1CN(C)Cc1ccc(C(F)(F)F)cc1 | inactive

Reference: the antibiotic and cytotoxicity screens of Wong et al. (2023)
